High-throughput results deposited in PubChem BioAssay by several laboratories.
PglD inh: PglD (C. jejuni) enzyme inhibition; purified PglD enzyme, DTNB colorimetric CoA detection; AID 602405; inhibition, % at 12.5 µM; 0.098% of 360,000 active; in the data active = inhibition above about 16%, passing the limit was not always enough
ERp5 inh: ERp5 (human) disulfide isomerase inhibition; AID 651711; ERp5 insulin aggregation, absorbance 650 nm, 90 min; 0.05% of 350,000 active; inhibition, % at 9.99 µM; Q15084;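 active = mean replicate inhibition above about 25%, with every replicate also reaching it, limit read from the data, passing the limit was not always enough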
ALR H2O2 inh: blocks human ALR sulfhydryl oxidase activity | 3.8% of 290,000 active | AID 485317 | P55789 | inhibition, % (no concentration beside the values) | purified ALR, DTT oxidation, H2O2 HRP-luminol luminescence;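 active = mean replicate inhibition above about 79%, with every replicate also reaching it, limit read from the data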
PDI inh: PDI (human) enzyme inhibition; P07237; PDI insulin aggregation turbidity, A650, 90 min; inhibition, % at 10 µM; 0.052% of 350,000 active; AID 588391;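 active = mean inhibition across replicates of 30% or more, whatever share of single replicates reach that level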
Target sequence (P07237 whole entry, looked up): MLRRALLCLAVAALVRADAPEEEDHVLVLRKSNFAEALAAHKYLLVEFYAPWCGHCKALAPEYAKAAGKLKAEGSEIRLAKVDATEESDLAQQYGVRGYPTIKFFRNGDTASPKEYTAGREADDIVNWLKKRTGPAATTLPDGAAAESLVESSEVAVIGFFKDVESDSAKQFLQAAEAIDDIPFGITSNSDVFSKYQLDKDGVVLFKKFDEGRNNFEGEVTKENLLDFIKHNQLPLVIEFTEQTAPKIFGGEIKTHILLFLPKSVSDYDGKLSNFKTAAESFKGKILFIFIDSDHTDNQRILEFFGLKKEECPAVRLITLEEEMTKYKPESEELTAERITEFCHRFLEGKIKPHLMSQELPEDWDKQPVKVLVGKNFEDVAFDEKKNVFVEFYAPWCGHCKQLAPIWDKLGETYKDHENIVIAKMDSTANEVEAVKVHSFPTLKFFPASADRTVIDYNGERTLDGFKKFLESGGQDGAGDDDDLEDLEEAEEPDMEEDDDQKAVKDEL
NRP1-CendR mod: NRP-1/CendR interaction modulation. FAM-RPARPAR peptide binding to NRP-1, fluorescence polarization. inhibition, % at 25 µM. 0.85% of 360,000 active. AID 602438;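 active = inhibition or corrected inhibition above about 18%, plus a signal ratio from 0.5 to 1.5, limit read from the data, passing the limit was not always enough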
ARNT TACC3 PPI: ARNT/TACC3 interaction disruption. AID 623870. inhibition, % at 9.99 µM. 0.66% of 390,000 active. AlphaScreen His-ARNT PAS-B/GST-TACC3 binding, luminescence; TACC3 fragment carries E629A point mutation. Q9Y6A5;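 active = mean inhibition of replicates at least 50% and at least half of replicates each reaching 50%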
Hits are given with their value. Only a selection was taken, and hits are over-represented in it overall.

What do the screens show for `O=c1c2c(nc3c(-c4ccc(Cl)cc4)c[nH]n13)CCC2`?
PglD inh: inactive; ERp5 inh: inactive; ALR H2O2 inh: inactive; PDI inh: inactive; NRP1-CendR mod: inactive; ARNT TACC3 PPI: 46

Results for C=CCn1c(SCc2nc3sc(C(=O)O)c(C)c3c(=O)[nH]2)nnc1-c1ccc(C(C)(C)C)cc1 ?
PglD inh: inactive; ERp5 inh: inactive; ALR H2O2 inh: 98; PDI inh: inactive; NRP1-CendR mod: inactive; ARNT TACC3 PPI: inactive

What do the screens show for `CCNC(=O)[C@@H]1[C@@H](CO)[C@@H]2Cn3c(ccc(-c4cccc(OC)c4)c3=O)[C@@H]2N1C(=O)NC(C)C`?
PglD inh: inactive; ERp5 inh: inactive; ARNT TACC3 PPI: inactive

How did O=C1c2ccccc2NC(c2ccco2)N1/N=C/c1ccco1 (stereo unspecified) do in these assays?
PglD inh: inactive; ERp5 inh: inactive; ALR H2O2 inh: inactive; PDI inh: inactive; NRP1-CendR mod: 18; ARNT TACC3 PPI: inactive

What do the screens show for `COc1ccc(/C=N/NC(=O)c2cccnc2)cc1`?
PglD inh: inactive; ERp5 inh: inactive; ALR H2O2 inh: inactive; PDI inh: inactive; NRP1-CendR mod: inactive; ARNT TACC3 PPI: inactive

How did COc1ccc(NC(=O)CSc2nncn2C)cc1 do in these assays?
PglD inh: inactive; ERp5 inh: inactive; PDI inh: inactive; NRP1-CendR mod: inactive; ARNT TACC3 PPI: inactive

Results for N/C(=N\S(=O)(=O)c1cccs1)c1ccccc1Cl ?
PglD inh: inactive; ERp5 inh: inactive; ALR H2O2 inh: inactive; PDI inh: inactive; NRP1-CendR mod: inactive; ARNT TACC3 PPI: inactive

Results for CN1C(=O)c2cc(NC(=O)Cc3cccs3)ccc2OC[C@@H]2O[C@@H](CC(=O)O)CC[C@H]21 ?
PglD inh: inactive; ERp5 inh: inactive; ARNT TACC3 PPI: inactive

Results for CC(=O)c1ccc(-c2ccc(C(=O)NC3CC(C)(C)NC(C)(C)C3)o2)cc1 ?
PglD inh: inactive; ERp5 inh: inactive; ALR H2O2 inh: 98; PDI inh: inactive; NRP1-CendR mod: inactive; ARNT TACC3 PPI: inactive

Results for COc1cccc(-c2nc(CS(=O)(=O)CC(=O)NC3CCCc4ccccc43)c(C)o2)c1 (stereo unspecified) ?
PglD inh: inactive; ERp5 inh: inactive; ALR H2O2 inh: 89; NRP1-CendR mod: inactive; ARNT TACC3 PPI: inactive

How did Cc1ccc(NC(=O)COC(=O)c2ccc(NC(=O)CC#N)cc2)cc1S(=O)(=O)N1CCOCC1 do in these assays?
PglD inh: inactive; ERp5 inh: inactive; ALR H2O2 inh: 98.8; PDI inh: inactive; NRP1-CendR mod: inactive; ARNT TACC3 PPI: inactive

Results for O=C(COc1ccc(Br)cc1Br)NC(=S)N1CCCc2ccccc21 ?
ALR H2O2 inh: 93; PDI inh: inactive; NRP1-CendR mod: inactive; ARNT TACC3 PPI: inactive

How did O=C(CN1C(=O)c2ccccc2C1=O)OCC(=O)c1ccc(F)cc1 do in these assays?
PglD inh: inactive; ERp5 inh: inactive; ALR H2O2 inh: inactive; PDI inh: inactive; NRP1-CendR mod: inactive; ARNT TACC3 PPI: inactive

How did Cc1cccc(N2CCN(C(=O)c3cccc(N4C(=O)C5C6C=CC(C6)C5C4=O)c3)CC2C)c1 (stereo unspecified) do in these assays?
PglD inh: inactive; ERp5 inh: inactive; ALR H2O2 inh: inactive; PDI inh: inactive; NRP1-CendR mod: inactive; ARNT TACC3 PPI: inactive

How did COc1ccc(C(=O)Nc2ccc(Cl)cc2C(=O)N2CCCC(C)C2)cc1 (stereo unspecified) do in these assays?
PglD inh: inactive; ALR H2O2 inh: inactive; PDI inh: inactive; NRP1-CendR mod: 24; ARNT TACC3 PPI: inactive

What do the screens show for `CO[C@@H]1CN(C)C(=O)c2cc(NC(=O)Nc3ccccc3)ccc2OC[C@H](C)N(C(=O)CN(C)C)C[C@@H]1C`?
PglD inh: inactive; ERp5 inh: inactive; ARNT TACC3 PPI: inactive

How did Cc1cc(NC(=O)CSc2nc(N)c(NC(=O)c3ccc(F)c(F)c3)c(=O)[nH]2)no1 do in these assays?
PglD inh: inactive; ERp5 inh: inactive; ALR H2O2 inh: inactive; PDI inh: inactive; NRP1-CendR mod: 23; ARNT TACC3 PPI: inactive

How did Cc1ccc(C(=O)NC(=S)NNS(=O)(=O)c2ccccc2)cc1 do in these assays?
ERp5 inh: inactive; ALR H2O2 inh: 98.3; PDI inh: inactive; NRP1-CendR mod: inactive; ARNT TACC3 PPI: inactive

Results for CCOC(=O)c1c(/N=C/c2cc([N+](=O)[O-])ccc2O)sc(C)c1C ?
PglD inh: inactive; ERp5 inh: inactive; ALR H2O2 inh: 97.6; PDI inh: inactive; NRP1-CendR mod: inactive

Results for CC1CCN(c2ccc(C(F)(F)F)cc2N)CC1 ?
PglD inh: inactive; ERp5 inh: inactive; ALR H2O2 inh: 97.9; PDI inh: inactive; NRP1-CendR mod: inactive; ARNT TACC3 PPI: inactive

How did C[C@H](CO)N1C[C@H](C)[C@@H](CN(C)C(=O)c2ccncc2)Oc2ncc(C3=CCCCC3)cc2C1=O do in these assays?
PglD inh: inactive; ERp5 inh: inactive; ARNT TACC3 PPI: inactive

What do the screens show for `Cc1cc(Cl)cc(Cl)c1OCC(=O)NCc1ccco1`?
PglD inh: inactive; ALR H2O2 inh: 91; PDI inh: inactive; NRP1-CendR mod: inactive; ARNT TACC3 PPI: inactive

Results for Cc1cc2c(N3CCCCC3C)ncnc2s1 (stereo unspecified) ?
PglD inh: inactive; ALR H2O2 inh: 97; PDI inh: inactive; NRP1-CendR mod: inactive; ARNT TACC3 PPI: inactive

How did COc1ccc(C(=O)CSc2nnc(CNC(=O)c3ccc(S(=O)(=O)N(C)C)cc3)o2)cc1 do in these assays?
PglD inh: inactive; ERp5 inh: inactive; ALR H2O2 inh: 98; PDI inh: inactive; NRP1-CendR mod: inactive; ARNT TACC3 PPI: inactive

Results for COc1ccccc1CNC(=O)CSc1ccc(-c2cccc([N+](=O)[O-])c2)nn1 ?
PglD inh: inactive; ERp5 inh: inactive; ALR H2O2 inh: 84; PDI inh: inactive; NRP1-CendR mod: inactive; ARNT TACC3 PPI: inactive

How did C[C@H](CO)N1C[C@H](C)[C@@H](CN(C)C(=O)Nc2ccc3c(c2)OCO3)Oc2c(NS(C)(=O)=O)cccc2C1=O do in these assays?
PglD inh: inactive; ERp5 inh: inactive; ARNT TACC3 PPI: inactive

How did Nc1nc(N)nc(-c2ccccn2)n1 do in these assays?
PglD inh: inactive; ALR H2O2 inh: inactive; PDI inh: inactive; NRP1-CendR mod: inactive; ARNT TACC3 PPI: 63.6

Results for O=C(N/N=C/c1ccccn1)C1CC1 ?
PglD inh: inactive; ALR H2O2 inh: inactive; PDI inh: inactive; NRP1-CendR mod: inactive; ARNT TACC3 PPI: inactive

Results for COc1cc(CNc2ccc3[nH]c(=O)[nH]c3c2)ccc1OCc1ccc(F)cc1 ?
PglD inh: inactive; ERp5 inh: inactive; ALR H2O2 inh: 89; PDI inh: inactive; NRP1-CendR mod: inactive; ARNT TACC3 PPI: inactive

What do the screens show for `O=C(Nc1ccccc1C(=O)O)c1cccc(S(=O)(=O)Nc2ccc(Br)cc2)c1`?
PglD inh: inactive; ERp5 inh: inactive; ALR H2O2 inh: 99; PDI inh: inactive; NRP1-CendR mod: inactive; ARNT TACC3 PPI: inactive

How did CC=Cc1ccc2n(c1=O)C[C@H]1[C@H](CO)[C@@H](C(=O)N[C@@H](C)c3ccccc3)[C@@H]2N1Cc1cncnc1 (mixture of isomers) do in these assays?
PglD inh: inactive; ERp5 inh: inactive; ARNT TACC3 PPI: inactive
